Shown are actives, neighbours in structure and some others; about 5.3% of the full set was active somewhere.
JMJD2A Tudor – blocks the human JMJD2A Tudor domain. AlphaScreen JMJD2A-Tudor / H3K4me3 peptide binding. Potency, µM (highest dose often 114 µM), without a hit: at the top dose activity change, negative = inhibition, usual class: inhibitors. hit rate 4.4% among 390,000; also: potency is read from the fitted curve at half-maximal effect; % is scaled to controls: 0 for no effect and ±100 for the full control effect; nearly all actives have a fitted effect of over 50% in size
Target sequence (O75164 whole entry, looked up, the tested form may be a part): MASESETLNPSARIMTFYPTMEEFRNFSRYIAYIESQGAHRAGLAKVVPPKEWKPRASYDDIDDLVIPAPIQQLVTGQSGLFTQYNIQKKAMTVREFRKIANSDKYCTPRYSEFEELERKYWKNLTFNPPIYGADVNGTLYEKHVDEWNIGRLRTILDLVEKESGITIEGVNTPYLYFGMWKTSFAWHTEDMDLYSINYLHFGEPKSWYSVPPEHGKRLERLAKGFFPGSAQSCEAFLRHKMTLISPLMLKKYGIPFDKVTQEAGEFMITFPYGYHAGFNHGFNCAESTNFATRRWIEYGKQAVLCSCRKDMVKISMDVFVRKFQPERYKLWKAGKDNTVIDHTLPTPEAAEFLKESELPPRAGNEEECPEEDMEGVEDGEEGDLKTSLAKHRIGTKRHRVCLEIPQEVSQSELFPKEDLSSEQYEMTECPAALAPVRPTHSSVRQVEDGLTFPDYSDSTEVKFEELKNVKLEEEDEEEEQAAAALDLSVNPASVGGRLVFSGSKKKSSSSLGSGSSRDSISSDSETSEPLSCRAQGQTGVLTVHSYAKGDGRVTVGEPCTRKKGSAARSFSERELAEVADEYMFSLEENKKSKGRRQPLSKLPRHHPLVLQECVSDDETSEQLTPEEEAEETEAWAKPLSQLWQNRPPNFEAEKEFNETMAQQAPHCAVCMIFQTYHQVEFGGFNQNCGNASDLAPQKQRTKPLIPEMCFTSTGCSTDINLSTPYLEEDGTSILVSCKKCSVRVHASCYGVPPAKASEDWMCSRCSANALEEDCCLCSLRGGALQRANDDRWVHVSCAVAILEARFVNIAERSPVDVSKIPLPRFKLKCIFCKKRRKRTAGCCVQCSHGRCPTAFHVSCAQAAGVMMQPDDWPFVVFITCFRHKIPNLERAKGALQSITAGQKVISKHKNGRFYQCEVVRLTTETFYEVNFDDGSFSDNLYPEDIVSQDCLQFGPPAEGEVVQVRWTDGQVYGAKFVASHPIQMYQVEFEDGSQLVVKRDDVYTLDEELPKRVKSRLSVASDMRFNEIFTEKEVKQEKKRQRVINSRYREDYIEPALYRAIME
HP1b chromo inh – inhibitors of HP1-beta chromodomain binding to methylated histone tails; Potency, µM (highest dose often 114 µM), inactives show at the highest dose activity change, negative = inhibition, hits mostly inhibitors; AlphaScreen HP1-beta / biotin-H3K9me3 peptide binding; P83916; hit rate 0.56% among 390,000; AID 540317; also: potency is read from the fitted curve at half-maximal effect; nearly all actives have a fitted effect of over 70% in size
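Compound inhibition of the preformed complex between 50 nM HP1-beta and 50 nM biotinylated H3K9me3 peptide was read by AlphaScreen. Buffer was PBS pH 7.4 with 0.01% Tween-20. Incubations ran 30 min at room temperature, with 10 ug/mL donor/acceptor beads.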
BAZ2B inh – blocks human BAZ2B; hit rate 4.4% among 360,000; AlphaScreen BAZ2B-H3K14Ac peptide displacement; Potency, µM (doses to about 114 µM), inactives show at the highest dose activity change, negative = inhibition, hits mostly inhibitors; AID 504333; also: potency is read from the fitted curve at half-maximal effect; % is scaled to controls: 0 for no effect and ±100 for the full control effect; nearly all actives have a fitted effect of over 60% in size
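Inhibition is scored as reduced AlphaScreen emission. The BAZ2B/b-H3(5-23)K14Ac complex (50 nM each) in PBS pH 7.4, 0.01% Tween-20 meets compound (up to 110 uM) for 30 min at RT before bead addition.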
CtBP-E1A blk – inhibitors of CtBP/E1A interaction | AID 651724 | hit rate 0.49% among 340,000 | AlphaScreen GST-E1A/His-CtBP binding, 1536-well; active compounds read low | activity change, % (concentration not given with the values); in the data active = activity change below about -65%; inconclusive = mostly about -30% to -63%; also: % is scaled to controls: 0 for no effect and ±100 for the full control effect
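Protein mix (5X: 125 nM each GST-E1A, His-CtBP) was incubated with pinned compound 2 h at 37 deg C in dark, in 50 mM Tris pH 8.0 buffer with 300 mM NaCl. Glutathione donor and nickel acceptor beads followed; AlphaScreen signal read after 1 h.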
Six1-Eya2 blk – Six1/Eya2 interaction inhibition; Q15475+O00167; AlphaScreen GST-Six1/His-Eya2 binding, biochemical; active compounds read low; activity change, % (test concentration not listed); hit rate 0.56% among 360,000; in the data active = activity change below about -65%; inconclusive = mostly about -30% to -63%; also: % is scaled to controls: 0 for no effect and ±100 for the full control effect
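GST-Six1 + His-Eya2 (5X stock: 250/500 nM); Tris pH 8.0, 300 mM NaCl, 0.05% BSA, 0.02% Tween 20; GSH donor/Ni acceptor beads; 1 h 37 °C dark; AlphaScreen readout.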
TDP1 block – inhibitors of human tyrosyl-DNA phosphodiesterase TDP1; hit rate 0.28% among 350,000; AID 485290; recombinant TDP1, AlphaScreen DNA substrate cleavage; Potency, µM (highest dose often 130 µM), inactives show top-dose activity change, negative = inhibition, usual class: inhibitors; also: potency is read from the fitted curve at half-maximal effect; % is scaled to controls: 0 for no effect and ±100 for the full control effect; nearly all actives have a fitted effect of over 40% in size
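Recombinant E. coli-expressed Tdp1 (1 nM) preincubated with compound 15 min at RT, then 5'-biotin/3'-phosphotyrosine-FITC DNA substrate (15 nM) added for 5 min. AlphaScreen beads (10 ug/ml) added, 10 min RT; tyrosine-FITC cleavage read as signal loss.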
* marks the source's active call; other numbers are inactive results; ? = inconclusive; . = no result given; [ ] = another dose, or the depositor's remark. Unless noted, calls follow the shape of the dose curve; as a rule, active = well fitted inhibition curve with a large enough effect; inconclusive = small, poorly fitted or top-dose-only effect; inactive = no such curve, though single readings can be large or run the other way.

SMILES	JMJD2A Tudor	HP1b chromo inh	BAZ2B inh	CtBP-E1A blk	Six1-Eya2 blk	TDP1 block
Cc1cccc(CN2CCCC(C(=O)c3ccc4c5c(cccc35)CC4)C2)n1 (stereo unspecified)	?	10.2%	?	-11.7	-14.4	11.1%
O=C(Oc1ccc2c(c1)OCC2=O)c1ccc(Cl)cc1	-4.9%	39.1%	3.7%	-14.1	-65.8*	-1.3%
Cc1ccc(NC(=O)CSC2=C(C#N)C(c3ccco3)CC(=O)N2)cc1 (stereo unspecified)	-14.0%	24.5%	?	-1.1	-9.2	3.3%
COc1ccccc1C(=O)NCCOc1ccc(C(C)(C)C)cc1	24.3%	78.0%	14.0%	.	-9.5	-4.1%
C/C(CC(=O)NC1CCCCCC1)=N\NC(=O)c1cnccn1	2.24µM*	12.3%	-4.3%	-7.6	-18.1	5.1%
O=C1NN(c2ccccc2)C(=O)/C1=C/c1ccc(Sc2cccc3ccccc23)o1	?	?	10µM*	0.3	?	8.0%
O=C1CCCC2=C1Sc1ccccc1N2	-35.9%	-21.4%	44.7µM*	-8.3	-3.4	2.5%
Cc1ccc(N2C(=O)CS(=O)(=O)C23C(=O)N(Cc2ccc(Cl)cc2)c2ccccc23)cc1C (stereo unspecified)	-16.2%	27.6%	4.4%[57.1 µM]	.	.	5.3%
CCSc1nnc(NC(=O)c2cnccn2)s1	79.4µM*	34.8%	21.7%	1.0	-1.0	3.0%
CCOc1ccc(NC(=O)Cn2c(=O)n(Cc3ccccc3)c(=O)c3sc4ccccc4c32)cc1	6.3%	61.0%	4.7%	.	.	6.4%
Cc1ccc(S(=O)(=O)NNC(=O)C(=O)NNc2ccccn2)cc1	-9.4%	56.6%	?	-92.6*	-88.2*	11.8%
COc1ccc(OC)c(C(c2nnnn2CC2CCCO2)N2CCN(C)CC2)c1 (stereo unspecified)	-13.7%	17.4%	79.4µM*	-3.9	5.9	-4.8%
COc1ccc(NC(=O)CN2CCc3ccccc3C2)cc1	22.4µM*	?	.	.	16.0	.
COc1ccc(CN2C(=O)c3ccccc3NC2c2ccc(OC)c(COc3ccc(NC(C)=O)cc3)c2)cc1 (stereo unspecified)	-23.8%	.	.	.	.	0.0%
COc1ccnc(N2CCN(c3cccc(C(F)(F)F)c3)CC2)c1C#N	0.6%	20.0%	9.6%	10.9	6.1	4.9%
CCOC(=O)c1c(C)[nH]c(CCC(=O)Nc2cc(C)ccc2OC)c1C	-24.0%	13.7%[57 µM]	-26.7%	.	.	8.1%
C#CCOCCOCCOCCNc1nc(N2CCN(C(=O)[C@H](C)n3cc(CCCN=C(N)N)nn3)CC2)nc(N2CCN(C(=O)[C@H](Cc3ccc(O)cc3)n3cc(CCO)nn3)CC2)n1	.	.	?	.	.	-14.5%
O=C(COCc1cc(-c2ccc3c(c2)OCO3)on1)NCc1ccccc1Cl	-29.0%	-12.0%	4.6%	.	.	3.7%
Cn1c(=O)c2[nH]c(CN(Cc3ccccc3)Cc3ccccc3)nc2n(C)c1=O	-8.3%	20.6%	2.4%	-3.1	-0.4	4.1%
Cc1nc2c3cccnc3nn2c(C)c1CCC(=O)NCc1ccccc1	-9.6%	20.3%	-7.6%	.	.	-1.3%
Cc1ccnc(NS(=O)(=O)c2ccc(N3C(=O)c4c(Cl)c(Cl)c(Cl)c(Cl)c4C3=O)cc2)n1	89.1µM*	?	?	-2.9	-19.5	1.8%
CCOC(=O)c1c(CCl)nc2ccccc2c1C	89.1µM*	32.2%	?	-4.6	-0.5	6.3%
O=C1N=C(N2CCN(c3ccccc3)CC2)S/C1=C/c1cccs1	-24.6%	-1.1%	-33.3%	-2.7	-23.6	3.0%
Cc1cc(NC(=O)CSc2nnc(CNC(=O)c3ccc(C(C)(C)C)cc3)o2)no1	-16.7%	30.4%	6.9%	?	-75.6*	2.7%[56.1 µM]
CCCCNC(=O)O[C@@H]1C[C@H]2CCCC(=O)N3CC[C@@H](C1)[C@@H]23	-4.8%	38.6%	-30.2%	-0.3	0.2	.
SMILES	JMJD2A Tudor	HP1b chromo inh	BAZ2B inh	CtBP-E1A blk	Six1-Eya2 blk	TDP1 block
Oc1ccc(O)c(-c2cnns2)c1	3.16µM*	8.91µM*	-6.6%	-1.0	-2.5	5.3%
O=c1c(S(=O)(=O)c2ccccc2)cn(Cc2ccccc2)c2cc(N3CCOCC3)c(F)cc12	-25.4%	27.0%	2.6%	.	.	-2.5%
O=C(/C=C/c1ccccc1)N1CCOCC1	1.0%	31.8%	-4.3%	7.1	1.9	.
Cc1ccc(NNC(=O)Nc2ccc(Cl)cc2)nn1	79.4µM*	?	-23.0%	-3.0	7.2	.
C=C(C)C(=O)Nc1cccc(C2=NOC3(C2)C[C@H](C(N)=O)N(C(=O)c2ccccc2)C3)c1 (stereo partly specified)	22.4µM*	?	44.7µM*	.	-15.2	?
O=C(Oc1ccccc1)c1ccc2nsnc2c1	?	-21.9%	50.1µM*	12.4	-10.4	-7.5%
COc1ccc(C2C(C(C)=O)=C(C)Nc3ncnn32)cc1[N+](=O)[O-] (stereo unspecified)	89.1µM*	55.5%	-4.1%	-1.0	-10.5	.
Cc1oc2ncnc(N3CCOCC3)c2c1C(=O)NCc1ccccc1	1.3%	34.3%	11.1%[57.1 µM]	.	.	1.1%
Cc1oc(C)c2c(=O)cc(-c3ccc4c(c3)OCO4)cc(OC(=O)c3ccccc3Cl)c12	63.1µM*	-3.9%	44.7µM*	.	.	4.9%
O=c1nc(N/N=C/c2c[nH]c3ccccc23)cn[nH]1	-5.9%	20.6%	-2.7%	-86.3*	-78.2*	7.7%
Cc1cccc(C)c1-n1c(C)cc(/C=N/NC(=O)c2ccncc2)c1C	?	15.0%	?	-12.9	-7.7	11.8%
Cc1cc(-c2n[nH]c(=S)n2/N=C/c2cccc([N+](=O)[O-])c2)n[nH]1	7.94µM*	?	-11.7%	-27.5	-26.1	3.4%
O=C(CNCc1ccco1)Nc1ccc(Oc2ccccc2)cc1	17.8µM*	7.4%	50.1µM*	.	-7.0	-2.6%
CC(=O)Oc1ccc(C(=O)[C@H]2[C@H]3C(=O)N(c4ccc(C)cc4)C(=O)[C@H]3[C@@H]3C=CC=NN32)cc1	?	-10.3%	-33.9%	-0.2	-22.7	0.0%
O=C(CNCC1CCCO1)Nc1ccc(N2CCCCCC2)cc1 (stereo unspecified)	3.16µM*	14.1µM*	35.5µM*	-5.0	-13.6	6.5%
CC(=O)Nc1ccc(S(=O)(=O)N2CCN(S(=O)(=O)c3c(F)cccc3F)CC2)cc1	-12.2%	.	.	.	.	-0.2%
Cc1cc(C)cc(NC(=S)/C(=C(\[O-])c2ccc(Cl)s2)[n+]2cccc(C)c2)c1	50.1µM*	?	39.8µM*	-9.4	-18.5	0.6%
COc1ccc(C(=O)Nc2cc([N+](=O)[O-])ccc2N2CCCC2)cc1	-13.7%	9.2%	-31.0%	-2.0	-2.3	5.5%
Cc1ccc(-c2nc(Nc3ccc(N4CCOCC4)cc3)c3ccccc3n2)cc1	39.8µM*	?	31.6µM*	-9.8	-18.7	.
COc1ccc(C(=O)NNC(=O)c2ccc(C(C)(C)C)cc2)cc1	-3.5%	20.3%	-11.9%	1.9	31.7	-2.5%

Screens: PubChem, National Center for Advancing Translational Sciences (NCATS)
